Data from PubChem BioAssay AID1159580 (chemical genetic matrix, 2015).
Among all 5,500 compounds or so, about 2,000 (36%) were called active. Roughly 18% stayed inconclusive and do not appear here. Some of the results follow. Unmarked numbers belong to inactive results. No stated cut-off is given here; in the data, active means normalized growth mostly below about 0.91 (no sharp cut-off); inconclusive means no clear call, values can overlap the other calls; inactive means mostly above about 0.92.

Experiment: chemical genetic growth profiling, strain panel (AID 1159580);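 further: tested at 20 µM; growth read once vehicle control cultures reached saturation at 30 °C; 1 = growth at the plate median or of vehicle wells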
Conditions: S. cerevisiae deletion strains, growth OD
[1] = locus YHR030C, strain SLT2, stronger effect = lower value
[2] = locus YHR079C, strain IRE1, stronger effect = lower value
[3] = locus YJL095W, strain BCK1, stronger effect = lower value
[4] = locus YJR066W, strain TOR1, stronger effect = lower value
[5] = locus YLR113W, strain HOG1, stronger effect = lower value
[6] = locus YNL183C, strain NPR1, stronger effect = lower value
[7] = locus YOR231W, strain MKK1, stronger effect = lower value
[8] = locus YPL256C, strain CLN2, stronger effect = lower value

Question: What does the source list for `C[N+]1(C)CCc2cc3c(cc2[C@H]1C1OC(=O)c2c1ccc1c2OCO1)OCO3` (stereo partly drawn)?
Answer: normalized growth (locus YAL021C, strain ccr4, stronger effect = lower value): 0.981; normalized growth (locus YAL026C, strain drs2, stronger effect = lower value): 0.987; normalized growth (locus YAL030W, strain snc1, stronger effect = lower value): 0.999; normalized growth (locus YBL061C, strain skt5, stronger effect = lower value): 1; normalized growth (locus YBR009C, strain hhf1, stronger effect = lower value): 0.992; normalized growth (locus YBR023C, strain chs3, stronger effect = lower value): 1.01; normalized growth (locus YBR171W, strain sec66, stronger effect = lower value): 1; normalized growth (locus YBR231C, strain swc5, stronger effect = lower value): 1.01; normalized growth (locus YBR279W, strain paf1, stronger effect = lower value): 0.997; normalized growth (locus YCL011C, strain gbp2, stronger effect = lower value): 0.999; normalized growth (locus YCL016C, strain dcc1, stronger effect = lower value): 0.991; normalized growth (locus YCL061C, strain MRC1, stronger effect = lower value): 0.994; normalized growth (locus YCL069W, strain vba3, stronger effect = lower value): 0.999; normalized growth (locus YCR088W, strain abp1, stronger effect = lower value): 0.997; normalized growth (locus YDL005C, strain med2, stronger effect = lower value): 1; normalized growth (locus YDL040C, strain nat1, stronger effect = lower value): 0.996; normalized growth (locus YDR001C, strain nth1, stronger effect = lower value): 0.983; normalized growth (locus YDR069C, strain doa4, stronger effect = lower value): 1.02; normalized growth (locus YDR137W, strain rgp1, stronger effect = lower value): 0.996; normalized growth (locus YDR159W, strain sac3, stronger effect = lower value): 1.07; normalized growth (locus YDR195W, strain ref2): 0.989; normalized growth (locus YDR297W, strain sur2, stronger effect = lower value): 1.01; normalized growth (locus YDR334W, strain swr1, stronger effect = lower value): 0.986; normalized growth (locus YDR335W, strain msn5, stronger effect = lower value): 0.996; normalized growth (locus YDR392W, strain spt3, stronger effect = lower value): 0.982; normalized growth (locus YEL003W, strain gim4, stronger effect = lower value): 1; normalized growth (locus YEL037C, strain rad23, stronger effect = lower value): 0.99; normalized growth (locus YEL061C, strain CIN8 (second series), stronger effect = lower value): 0.99; normalized growth (locus YER015W, strain faa2, stronger effect = lower value): 0.992; normalized growth (locus YER016W, strain bim1, stronger effect = lower value): 1; normalized growth (locus YER111C, strain swi4, stronger effect = lower value): 1.01; normalized growth (locus YER155C, strain BEM2 (second series), stronger effect = lower value): 1; normalized growth (locus YFR010W, strain ubp6, stronger effect = lower value): 0.989; normalized growth (locus YGL167C, strain pmr1, stronger effect = lower value): 0.998; normalized growth (locus YGL173C, strain kem1, stronger effect = lower value): 1.01; normalized growth (locus YGL227W, strain vid30, stronger effect = lower value): 1; normalized growth (locus YGL240W, strain doc1, stronger effect = lower value): 1.01; normalized growth (locus YGL253W, strain hxk2, stronger effect = lower value): 0.995; normalized growth (locus YHR013C, strain ard1, stronger effect = lower value): 0.957; normalized growth (locus YHR027C, strain rpn1, stronger effect = lower value): 0.992; normalized growth [1]: 1.06; normalized growth [2]: 1.06; normalized growth (locus YHR142W, strain chs7, stronger effect = lower value): 0.981; normalized growth (locus YJL092W, strain hpr5, stronger effect = lower value): 0.995; normalized growth (locus YJL095W, strain BCK1 (second series), stronger effect = lower value): 0.994; normalized growth [3]: 1.06; normalized growth (locus YJL115W, strain asf1, stronger effect = lower value): 0.978; normalized growth (locus YJL129C, strain trk1, stronger effect = lower value): 1; normalized growth (locus YJL154C, strain vps35, stronger effect = lower value): 0.991; normalized growth (locus YJL164C, strain tpk1, stronger effect = lower value): 0.98; normalized growth (locus YJL166W, strain qcr8, stronger effect = lower value): 1; normalized growth (locus YJL187C, strain SWE1, stronger effect = lower value): 1.02; normalized growth [4]: 0.973; normalized growth (locus YKL160W, strain elf1, stronger effect = lower value): 0.989; normalized growth (locus YKR026C, strain gcn3, stronger effect = lower value): 0.991; normalized growth (locus YKR091W, strain srl3, stronger effect = lower value): 0.988; normalized growth (locus YLL001W, strain dnm1, stronger effect = lower value): 0.97; normalized growth (locus YLL026W, stronger effect = lower value): 1; normalized growth (locus YLL041C, strain sdh2, stronger effect = lower value): 0.993; normalized growth (locus YLR027C, strain aat2, stronger effect = lower value): 1.01; normalized growth [5]: 1.03; normalized growth (locus YLR221C, strain rsa3, stronger effect = lower value): 1.03; normalized growth (locus YLR258W, strain gsy2, stronger effect = lower value): 1.01; normalized growth (locus YLR262C, strain YPT6 (second series), stronger effect = lower value): 0.995; normalized growth (locus YLR320W, strain mms22, stronger effect = lower value): 1.03; normalized growth (locus YLR342W, strain FKS1, stronger effect = lower value): 0.996; normalized growth (locus YLR357W, strain rsc2, stronger effect = lower value): 0.956; normalized growth (locus YLR370C, strain arc18, stronger effect = lower value): 1.01; normalized growth (locus YLR384C, strain iki3, stronger effect = lower value): 0.999; normalized growth (locus YML120C, strain ndi1, stronger effect = lower value): 0.991; normalized growth (locus YMR058W, strain fet3, stronger effect = lower value): 0.986; normalized growth (locus YMR125W, strain sto1, stronger effect = lower value): 0.97; normalized growth (locus YMR129W, stronger effect = lower value): 1; normalized growth (locus YMR205C, strain PFK2, stronger effect = lower value): 0.971; normalized growth (locus YMR231W, strain pep5, stronger effect = lower value): 0.983; normalized growth (locus YNL071W, strain lat1, stronger effect = lower value): 0.997; normalized growth [6]: 0.974; normalized growth (locus YNL209W, strain ssb2, stronger effect = lower value): 1; normalized growth (locus YNL248C, strain rpa49, stronger effect = lower value): 0.959; normalized growth (locus YNL322C, strain KRE1 (second series), stronger effect = lower value): 1; normalized growth (locus YNR049C, strain mso1, stronger effect = lower value): 1.01; normalized growth (locus YOR001W, strain rrp6, stronger effect = lower value): 1.01; normalized growth (locus YOR070C, strain gyp1, stronger effect = lower value): 1.02; normalized growth (locus YOR080W, strain dia2, stronger effect = lower value): 1.01; normalized growth (locus YOR083W, strain WHI5, stronger effect = lower value): 0.997; normalized growth (locus YOR106W, strain vam3, stronger effect = lower value): 0.963; normalized growth [7]: 1.03; normalized growth (locus YOR265W, strain rbl2, stronger effect = lower value): 1.01; normalized growth (locus YOR270C, strain vph1, stronger effect = lower value): 0.967; normalized growth (locus YOR290C, strain snf2, stronger effect = lower value): 0.95; normalized growth (locus YPL051W, strain arl3, stronger effect = lower value): 1.04; normalized growth (locus YPL078C, strain atp4, stronger effect = lower value): 0.965; normalized growth (locus YPL106C, strain sse1, stronger effect = lower value): 0.999; normalized growth (locus YPL240C, strain hsp82, stronger effect = lower value): 1.01; normalized growth [8]: 1.03

Question: What does the source list for `CC(C)N=c1cc2n(-c3ccc(Cl)cc3)c3ccccc3nc-2cc1Nc1ccc(Cl)cc1`?
Answer: normalized growth [1]: 0.929; normalized growth [2]: 0.812 (active); normalized growth [3]: 0.869 (active); normalized growth [4]: 0.948; normalized growth [5]: 0.807 (active); normalized growth [6]: 0.9; normalized growth [7]: 0.831 (active); normalized growth [8]: 0.818 (active)
